Data on one sequence can be found in publication PMC7862700, “An all-to-all approach to the identification of sequence-specific readers for epigenetic DNA modifications on cytosine”.

Holding throughout (experiment): DAPPL (digital affinity profiling via proximity ligation, sequencing); 10 mM Tris-HCl pH 7.5, 50 mM NaCl, 1 mM DTT, 4% glycerol, room temperature, 30 min; GST-TFs on glutathione beads, 16-mer random dsDNA library, 0.1% formaldehyde crosslink after washing; high values mean tight binding
Common to all, as to settings: protein: recombinant; tags: N-terminal GST; dsDNA, one strand shown

One assay concerns the target T1, FLI1 (Homo sapiens, UniProt Q01543 1-452).
T1 sequence: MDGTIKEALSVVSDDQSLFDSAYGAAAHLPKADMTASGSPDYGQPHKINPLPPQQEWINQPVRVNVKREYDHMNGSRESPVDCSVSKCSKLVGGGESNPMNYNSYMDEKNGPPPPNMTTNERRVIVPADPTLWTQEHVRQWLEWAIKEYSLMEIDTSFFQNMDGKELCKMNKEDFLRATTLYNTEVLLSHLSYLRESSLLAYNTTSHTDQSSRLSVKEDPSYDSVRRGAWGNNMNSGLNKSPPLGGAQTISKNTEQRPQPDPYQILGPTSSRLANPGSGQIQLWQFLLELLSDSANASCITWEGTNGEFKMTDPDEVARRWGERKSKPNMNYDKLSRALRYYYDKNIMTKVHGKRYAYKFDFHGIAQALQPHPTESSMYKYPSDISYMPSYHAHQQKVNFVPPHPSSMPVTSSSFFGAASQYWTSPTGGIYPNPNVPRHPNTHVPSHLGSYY
Summed up: (§1)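 Sequencing on an Illumina NextSeq500 followed washing, crosslinking with 0.1% formaldehyde, proximity ligation (BsaI/T4 ligase, 1 h, 37 °C) and PCR amplification of pools that had been incubated for 30 min at room temperature with 200 nmole of a random double-stranded 16-mer DNA library in Tris/NaCl/DTT/glycerol buffer. Each pool held DNA-barcoded human transcription factors, expressed in yeast as GST fusions and captured on glutathione beads, plus a tag-only sample. Binding signal is a hexamer's read frequency for a factor divided by its frequency in the tag-only sample.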

A further assay addresses T2, ELK1 (Homo sapiens, UniProt P19419 1-428).
T2 sequence: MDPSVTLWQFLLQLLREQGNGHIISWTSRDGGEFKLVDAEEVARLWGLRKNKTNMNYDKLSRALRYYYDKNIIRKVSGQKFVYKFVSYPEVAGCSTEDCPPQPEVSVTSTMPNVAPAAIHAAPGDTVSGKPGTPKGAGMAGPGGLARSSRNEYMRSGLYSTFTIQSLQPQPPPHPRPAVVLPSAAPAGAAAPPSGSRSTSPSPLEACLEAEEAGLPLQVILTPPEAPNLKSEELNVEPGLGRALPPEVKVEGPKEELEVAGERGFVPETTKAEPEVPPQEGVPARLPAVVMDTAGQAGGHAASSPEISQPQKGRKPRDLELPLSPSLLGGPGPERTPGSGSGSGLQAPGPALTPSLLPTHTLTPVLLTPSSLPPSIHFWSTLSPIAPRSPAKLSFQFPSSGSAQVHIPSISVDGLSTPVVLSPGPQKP
In a few lines: as §1

The next assay addresses T3, GABPA (Homo sapiens, UniProt Q06546 1-454).
T3 sequence: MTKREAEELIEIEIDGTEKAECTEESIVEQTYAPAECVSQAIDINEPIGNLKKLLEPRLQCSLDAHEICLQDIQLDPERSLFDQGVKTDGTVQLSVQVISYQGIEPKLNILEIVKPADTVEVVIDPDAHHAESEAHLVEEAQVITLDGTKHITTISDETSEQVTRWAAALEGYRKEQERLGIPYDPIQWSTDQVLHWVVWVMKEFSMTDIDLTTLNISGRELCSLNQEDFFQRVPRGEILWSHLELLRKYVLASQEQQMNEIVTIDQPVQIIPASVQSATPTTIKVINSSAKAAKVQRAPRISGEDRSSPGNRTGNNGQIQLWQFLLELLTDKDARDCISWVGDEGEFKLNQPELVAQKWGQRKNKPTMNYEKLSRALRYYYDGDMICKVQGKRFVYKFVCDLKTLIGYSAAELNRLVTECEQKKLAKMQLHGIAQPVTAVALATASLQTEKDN
Summed up:
as §1

A further assay concerns the target T4, ERG (Homo sapiens, UniProt P11308 1-479).
T4 sequence: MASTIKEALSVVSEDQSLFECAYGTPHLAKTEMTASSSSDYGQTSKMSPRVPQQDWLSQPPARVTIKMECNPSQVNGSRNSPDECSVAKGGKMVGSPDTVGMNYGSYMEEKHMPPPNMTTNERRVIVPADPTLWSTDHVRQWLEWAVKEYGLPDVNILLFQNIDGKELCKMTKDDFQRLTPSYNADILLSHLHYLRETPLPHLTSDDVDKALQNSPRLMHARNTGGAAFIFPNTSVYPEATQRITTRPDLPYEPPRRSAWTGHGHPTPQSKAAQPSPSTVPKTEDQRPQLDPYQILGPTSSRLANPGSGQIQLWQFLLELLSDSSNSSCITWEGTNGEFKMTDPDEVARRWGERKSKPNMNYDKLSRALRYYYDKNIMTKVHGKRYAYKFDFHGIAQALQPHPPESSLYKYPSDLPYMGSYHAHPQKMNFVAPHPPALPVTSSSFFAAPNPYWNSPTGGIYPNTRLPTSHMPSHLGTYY
In a few lines: as §1

In the next assay the target is ELF1 (Homo sapiens, UniProt P32519 1-619). In a few lines: as §1
Another assay deals with T5, EHF (Homo sapiens, UniProt Q9NZC4 1-300).
T5 sequence: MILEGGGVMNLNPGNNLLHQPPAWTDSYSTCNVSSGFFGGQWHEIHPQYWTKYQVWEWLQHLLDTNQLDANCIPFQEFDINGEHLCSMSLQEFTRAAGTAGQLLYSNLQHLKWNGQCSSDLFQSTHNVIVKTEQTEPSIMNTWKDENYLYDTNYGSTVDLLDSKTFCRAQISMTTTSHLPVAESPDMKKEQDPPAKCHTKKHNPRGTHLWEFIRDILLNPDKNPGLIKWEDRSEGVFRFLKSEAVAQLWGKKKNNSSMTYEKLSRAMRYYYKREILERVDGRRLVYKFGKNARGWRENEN
Summed up: as §1

The target of another assay is SPI1 (Homo sapiens, UniProt P17947 1-270). In a few lines:
as §1

The next assay has as its target SPIB (Homo sapiens, UniProt Q01892 1-262). In a few lines: as §1
The target in a further assay is T6, ELK3 (Homo sapiens, UniProt P41970 1-407).
T6 sequence: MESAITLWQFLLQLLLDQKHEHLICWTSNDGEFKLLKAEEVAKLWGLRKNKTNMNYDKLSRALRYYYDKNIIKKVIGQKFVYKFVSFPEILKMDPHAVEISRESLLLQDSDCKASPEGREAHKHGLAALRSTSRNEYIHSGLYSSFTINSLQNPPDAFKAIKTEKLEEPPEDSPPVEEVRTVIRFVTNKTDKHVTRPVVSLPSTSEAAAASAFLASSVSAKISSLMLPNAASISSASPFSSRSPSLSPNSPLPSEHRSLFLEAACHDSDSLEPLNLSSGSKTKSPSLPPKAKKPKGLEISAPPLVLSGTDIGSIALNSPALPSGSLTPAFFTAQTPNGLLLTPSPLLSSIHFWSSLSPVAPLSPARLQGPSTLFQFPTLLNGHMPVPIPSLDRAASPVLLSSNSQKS
In a few lines: as §1

A further assay concerns the target T7, FEV (Homo sapiens, UniProt Q99581 1-238).
T7 sequence: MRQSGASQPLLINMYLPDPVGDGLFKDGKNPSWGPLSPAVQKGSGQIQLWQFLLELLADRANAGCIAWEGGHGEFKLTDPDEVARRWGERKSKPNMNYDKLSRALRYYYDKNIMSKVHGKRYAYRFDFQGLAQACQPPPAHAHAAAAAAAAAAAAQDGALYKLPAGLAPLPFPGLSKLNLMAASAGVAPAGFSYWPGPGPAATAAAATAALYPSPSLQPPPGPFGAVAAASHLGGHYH
In a few lines: as §1

In another assay the target is ETV5 (Homo sapiens, UniProt P41161 1-510). Summed up:
as §1

In another assay the target is T8, SPIC (Homo sapiens, UniProt Q8N5J4 1-248).
T8 sequence: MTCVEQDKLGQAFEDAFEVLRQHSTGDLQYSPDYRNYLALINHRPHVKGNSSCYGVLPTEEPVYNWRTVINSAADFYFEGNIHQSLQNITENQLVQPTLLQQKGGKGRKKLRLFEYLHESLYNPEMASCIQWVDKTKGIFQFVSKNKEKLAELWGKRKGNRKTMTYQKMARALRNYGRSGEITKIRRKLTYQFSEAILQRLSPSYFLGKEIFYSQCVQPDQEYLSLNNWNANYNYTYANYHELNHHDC
In a few lines: as §1

A further assay deals with ELF4 (Homo sapiens, UniProt Q99607 1-663). Summed up:
as §1

The target in a further assay is ETV1 (Homo sapiens, UniProt P50549 1-477). Summed up: as §1
For the next assay, the target named is T9, ERF (Homo sapiens, UniProt P50548 1-548).
T9 sequence: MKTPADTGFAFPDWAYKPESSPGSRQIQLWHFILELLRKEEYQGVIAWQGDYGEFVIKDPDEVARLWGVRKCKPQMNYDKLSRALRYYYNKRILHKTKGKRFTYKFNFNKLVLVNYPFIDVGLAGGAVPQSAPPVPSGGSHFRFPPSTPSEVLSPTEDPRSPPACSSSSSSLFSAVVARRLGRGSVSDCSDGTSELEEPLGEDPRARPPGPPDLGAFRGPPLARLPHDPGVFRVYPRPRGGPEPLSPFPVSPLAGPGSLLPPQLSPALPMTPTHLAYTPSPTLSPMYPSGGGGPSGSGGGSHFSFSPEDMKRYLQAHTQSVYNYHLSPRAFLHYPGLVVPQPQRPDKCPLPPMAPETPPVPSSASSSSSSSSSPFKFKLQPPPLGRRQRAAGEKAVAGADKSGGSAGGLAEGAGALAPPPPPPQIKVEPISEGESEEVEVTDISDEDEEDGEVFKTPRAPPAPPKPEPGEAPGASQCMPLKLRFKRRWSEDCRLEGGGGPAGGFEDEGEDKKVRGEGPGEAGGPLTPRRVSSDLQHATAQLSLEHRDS
In a few lines: as §1

A further assay concerns the target T10, ETV3L (Homo sapiens, UniProt Q6ZN32 1-361).
T10 sequence: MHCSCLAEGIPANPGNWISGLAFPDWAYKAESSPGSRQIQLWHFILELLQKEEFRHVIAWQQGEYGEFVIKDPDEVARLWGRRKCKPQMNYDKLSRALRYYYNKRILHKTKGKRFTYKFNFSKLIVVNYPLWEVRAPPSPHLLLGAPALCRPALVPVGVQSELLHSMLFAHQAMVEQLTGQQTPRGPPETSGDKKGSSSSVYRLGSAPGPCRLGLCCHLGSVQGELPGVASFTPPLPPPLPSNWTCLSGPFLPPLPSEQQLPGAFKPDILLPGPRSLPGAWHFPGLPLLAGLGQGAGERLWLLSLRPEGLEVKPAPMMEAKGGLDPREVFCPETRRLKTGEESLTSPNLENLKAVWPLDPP
Summed up:
as §1

For the next assay, the target named is T11, ETS2 (Homo sapiens, UniProt P15036 1-469).
T11 sequence: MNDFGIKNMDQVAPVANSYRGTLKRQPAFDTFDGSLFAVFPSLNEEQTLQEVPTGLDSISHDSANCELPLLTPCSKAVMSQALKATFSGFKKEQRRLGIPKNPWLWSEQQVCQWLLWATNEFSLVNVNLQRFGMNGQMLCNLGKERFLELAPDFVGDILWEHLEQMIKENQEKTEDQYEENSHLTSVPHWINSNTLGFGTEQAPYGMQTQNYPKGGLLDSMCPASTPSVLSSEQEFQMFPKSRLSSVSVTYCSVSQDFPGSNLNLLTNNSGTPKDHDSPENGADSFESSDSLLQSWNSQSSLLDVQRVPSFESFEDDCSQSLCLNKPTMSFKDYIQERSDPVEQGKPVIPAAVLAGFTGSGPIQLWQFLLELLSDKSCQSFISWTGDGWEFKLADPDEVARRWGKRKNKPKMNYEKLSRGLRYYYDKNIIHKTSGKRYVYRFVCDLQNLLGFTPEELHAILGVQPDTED
In a few lines: as §1

The next assay deals with T12, ELF5 (Homo sapiens, UniProt Q9UKW6-2 1-255).
T12 sequence: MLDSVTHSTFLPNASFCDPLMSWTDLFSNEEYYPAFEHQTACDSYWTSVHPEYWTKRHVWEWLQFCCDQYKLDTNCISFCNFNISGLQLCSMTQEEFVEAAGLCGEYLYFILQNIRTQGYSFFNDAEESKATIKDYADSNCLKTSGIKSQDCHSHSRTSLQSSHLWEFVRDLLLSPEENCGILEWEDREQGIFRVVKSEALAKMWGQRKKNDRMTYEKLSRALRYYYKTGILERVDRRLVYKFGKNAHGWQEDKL
In a few lines: as §1

The next assay deals with T13, ETV3 (Homo sapiens, UniProt P41162-2 1-143).
T13 sequence: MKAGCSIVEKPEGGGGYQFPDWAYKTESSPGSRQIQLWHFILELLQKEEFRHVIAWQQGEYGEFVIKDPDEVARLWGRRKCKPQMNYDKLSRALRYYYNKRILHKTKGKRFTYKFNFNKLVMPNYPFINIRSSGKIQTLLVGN
Summed up: as §1

The target of another assay is ETV6 (Homo sapiens, UniProt P41212 1-452). Summed up:
as §1

ELF1, sequence (P32519 whole entry): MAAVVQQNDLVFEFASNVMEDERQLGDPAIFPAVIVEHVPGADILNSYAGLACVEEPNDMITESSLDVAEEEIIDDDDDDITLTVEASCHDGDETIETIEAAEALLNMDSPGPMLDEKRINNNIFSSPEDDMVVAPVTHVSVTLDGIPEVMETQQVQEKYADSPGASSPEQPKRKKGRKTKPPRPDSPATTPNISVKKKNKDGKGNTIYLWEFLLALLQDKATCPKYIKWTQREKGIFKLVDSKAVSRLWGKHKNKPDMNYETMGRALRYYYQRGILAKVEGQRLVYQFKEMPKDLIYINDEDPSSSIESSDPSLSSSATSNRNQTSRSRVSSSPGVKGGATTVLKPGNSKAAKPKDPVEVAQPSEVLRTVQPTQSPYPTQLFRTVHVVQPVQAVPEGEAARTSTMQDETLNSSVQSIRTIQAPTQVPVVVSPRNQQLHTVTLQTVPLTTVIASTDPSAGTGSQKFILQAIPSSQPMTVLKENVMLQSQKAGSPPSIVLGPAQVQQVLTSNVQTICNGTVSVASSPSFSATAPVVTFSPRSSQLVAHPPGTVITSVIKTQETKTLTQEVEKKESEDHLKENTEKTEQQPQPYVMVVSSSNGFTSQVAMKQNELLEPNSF
SPIB, sequence (Q01892 whole entry): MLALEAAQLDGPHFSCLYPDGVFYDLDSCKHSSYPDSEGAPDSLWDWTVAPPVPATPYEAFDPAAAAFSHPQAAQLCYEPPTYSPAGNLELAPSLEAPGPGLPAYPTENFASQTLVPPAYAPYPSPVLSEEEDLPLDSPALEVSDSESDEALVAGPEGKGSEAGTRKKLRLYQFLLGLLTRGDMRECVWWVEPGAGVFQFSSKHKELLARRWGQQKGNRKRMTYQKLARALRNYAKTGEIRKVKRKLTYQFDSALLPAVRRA
ETV1, sequence (P50549 whole entry): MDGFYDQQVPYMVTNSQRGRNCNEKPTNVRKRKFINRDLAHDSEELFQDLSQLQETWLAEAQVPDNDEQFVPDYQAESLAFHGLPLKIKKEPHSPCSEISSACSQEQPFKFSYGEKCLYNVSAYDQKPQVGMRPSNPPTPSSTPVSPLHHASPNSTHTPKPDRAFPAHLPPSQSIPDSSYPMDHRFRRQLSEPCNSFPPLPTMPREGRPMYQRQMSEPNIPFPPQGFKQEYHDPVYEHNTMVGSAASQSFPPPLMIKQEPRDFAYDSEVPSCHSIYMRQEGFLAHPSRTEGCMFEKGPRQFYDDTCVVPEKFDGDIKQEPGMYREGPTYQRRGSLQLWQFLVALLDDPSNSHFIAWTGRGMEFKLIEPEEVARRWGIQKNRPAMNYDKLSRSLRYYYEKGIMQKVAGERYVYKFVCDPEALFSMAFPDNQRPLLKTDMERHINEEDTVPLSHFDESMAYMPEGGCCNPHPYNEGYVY
ETV5, sequence (P41161 whole entry): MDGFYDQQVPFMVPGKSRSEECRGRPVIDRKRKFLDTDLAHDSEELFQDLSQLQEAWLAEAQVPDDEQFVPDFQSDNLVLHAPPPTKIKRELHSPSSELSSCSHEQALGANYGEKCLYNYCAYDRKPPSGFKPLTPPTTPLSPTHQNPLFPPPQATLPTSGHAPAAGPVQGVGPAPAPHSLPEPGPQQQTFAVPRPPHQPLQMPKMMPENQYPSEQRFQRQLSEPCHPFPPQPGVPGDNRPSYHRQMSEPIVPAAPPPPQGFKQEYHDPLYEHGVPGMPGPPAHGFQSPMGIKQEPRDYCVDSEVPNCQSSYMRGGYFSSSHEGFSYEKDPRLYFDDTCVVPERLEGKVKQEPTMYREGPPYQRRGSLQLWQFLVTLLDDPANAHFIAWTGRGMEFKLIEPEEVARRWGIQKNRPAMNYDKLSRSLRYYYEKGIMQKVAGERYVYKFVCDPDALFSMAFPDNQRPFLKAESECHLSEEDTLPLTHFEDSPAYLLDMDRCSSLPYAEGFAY
ELF4, sequence (Q99607 whole entry): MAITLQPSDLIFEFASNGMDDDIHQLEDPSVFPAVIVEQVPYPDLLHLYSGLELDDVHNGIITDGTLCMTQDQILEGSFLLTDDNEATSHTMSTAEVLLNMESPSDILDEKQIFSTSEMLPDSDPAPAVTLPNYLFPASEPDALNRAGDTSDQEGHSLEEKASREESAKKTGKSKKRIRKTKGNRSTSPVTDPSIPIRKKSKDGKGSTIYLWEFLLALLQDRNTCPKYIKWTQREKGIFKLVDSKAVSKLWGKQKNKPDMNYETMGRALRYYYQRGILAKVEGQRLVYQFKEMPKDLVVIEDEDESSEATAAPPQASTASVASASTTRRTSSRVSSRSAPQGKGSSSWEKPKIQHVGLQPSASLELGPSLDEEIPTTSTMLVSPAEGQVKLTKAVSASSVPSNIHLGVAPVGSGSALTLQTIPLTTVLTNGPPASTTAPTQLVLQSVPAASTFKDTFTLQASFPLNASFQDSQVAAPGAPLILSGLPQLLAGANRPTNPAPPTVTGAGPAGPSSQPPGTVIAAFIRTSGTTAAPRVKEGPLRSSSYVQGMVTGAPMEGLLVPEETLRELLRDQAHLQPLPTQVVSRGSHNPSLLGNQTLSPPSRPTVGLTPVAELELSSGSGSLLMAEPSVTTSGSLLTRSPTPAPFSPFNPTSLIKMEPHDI
ETV6, sequence (P41212 whole entry): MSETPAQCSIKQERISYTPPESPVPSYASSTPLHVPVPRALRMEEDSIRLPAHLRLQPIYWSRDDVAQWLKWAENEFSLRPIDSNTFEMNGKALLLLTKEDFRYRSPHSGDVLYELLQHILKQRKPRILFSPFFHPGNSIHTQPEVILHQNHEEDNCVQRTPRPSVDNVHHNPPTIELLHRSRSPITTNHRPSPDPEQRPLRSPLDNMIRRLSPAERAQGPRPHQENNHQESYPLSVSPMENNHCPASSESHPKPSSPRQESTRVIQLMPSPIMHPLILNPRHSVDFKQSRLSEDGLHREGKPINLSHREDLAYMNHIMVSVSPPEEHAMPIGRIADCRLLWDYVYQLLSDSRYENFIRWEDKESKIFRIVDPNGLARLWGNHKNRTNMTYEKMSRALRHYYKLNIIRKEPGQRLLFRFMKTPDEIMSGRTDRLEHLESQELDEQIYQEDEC

For the sequence TTGGTC, the binding signal is 1.16 fold enrichment (6-mer frequency, TF over GST control) in the assay with FLI1; 1.17 fold enrichment (6-mer frequency, TF over GST control) with ELK1; 1.11 fold enrichment (6-mer frequency, TF over GST control) with GABPA; 1.06 fold enrichment (6-mer frequency, TF over GST control) with ERG; 1.15 fold enrichment (6-mer frequency, TF over GST control) with ELF1; 1.14 fold enrichment (6-mer frequency, TF over GST control) in the assay with EHF. Moreover, the binding signal with SPI1 was 1.08 fold enrichment (6-mer frequency, TF over GST control); with SPIB, 1.05 fold enrichment (6-mer frequency, TF over GST control); with ELK3, 1.11 fold enrichment (6-mer frequency, TF over GST control); with FEV it was 1.04 fold enrichment (6-mer frequency, TF over GST control); in the assay with ETV5, 1.1 fold enrichment (6-mer frequency, TF over GST control); in the assay with SPIC it was 1.12 fold enrichment (6-mer frequency, TF over GST control). Further, the binding signal with ELF4 is 1.13 fold enrichment (6-mer frequency, TF over GST control); in the assay with ETV1, 1.17 fold enrichment (6-mer frequency, TF over GST control); with ERF, 1.08 fold enrichment (6-mer frequency, TF over GST control); with ETV3L, 1.08 fold enrichment (6-mer frequency, TF over GST control); with ETS2, 1.1 fold enrichment (6-mer frequency, TF over GST control); with ELF5 it was 1.04 fold enrichment (6-mer frequency, TF over GST control). In addition, the binding signal with ETV3 was 1.05 fold enrichment (6-mer frequency, TF over GST control); in the assay with ETV6, 1.06 fold enrichment (6-mer frequency, TF over GST control).
